Consider 14 molecules from PubChem BioAssay (NCATS).

Where “and” joins values, the source holds several entries; their conditions need not be identical. Identical values can stand only once. Inconclusive results are not listed. Calls of active or inactive are those of the source. The call rests on the fitted dose curve.

The assay in a line: qHTS Assay for Lipid Storage Modulators (AID 1519). On activity change, negative = inhibition: on the % scale 0 is the no-effect control and ±100 the full control effect. The note with it: Drosophila S3 cells, BODIPY lipid droplet/cell ratio, laser cytometry, cells loaded with oleic acid. An excerpt:
NIH Molecular Libraries Probe Production Centers Network [MLPCN]
NIH Chemical Genomics Center [NCGC]
Assay Submitter (PI): Beller, Mathias; Max-Planck-Institut fur Biophysikalische Chemie
NCGC Assay Overview: Storing lipids as a reservoir for energy or the anabolism of elementary metabolites is a common feature of probably all cells and is conserved from bacteria to humans. The universal cellular lipid storage organelle is the so-called lipid storage droplet (LD). Although ubiquitous, LDs share a simple structure composed of a hydrophobic core that harbors the storage lipids, which is shielded by a droplet-specific phospholipid monolayer to which proteins are attached. The current model of LD biogenesis involves an incorporation of the lipid core into the membrane leaflets of the endoplasmic reticulum (ER) followed by a subsequent budding-like maturation of a LD, which ultimately pinches off. Once released, LD volume can increase by localized lipogenesis or fusion of existing droplets. Storage lipids are re-mobilized enzymatically by lipase activity. Lipase regulation in the adipocyte is heavily studied and involves multiple components including catecholamine signaling, the LD-associated proteins Perilipin and comparative gene identification-58 (CGI-58) and at least two lipases named hormone sensitive lipase (HSL) and adipocyte triglyceride lipase (ATGL). LD regulation outside of the adipocyte is poorly understood and only few components are known. However, there is an urgent need to learn more about ectopic fat depots as mislocalized storage of lipids, for example in the liver or muscle, is an eminent health problem associated with insulin resistance or the metabolic syndrome. We developed a laser-scanning cytometer assay to enable 1,536-well screening and combined the results of the small molecules screen with an RNAi database based on lipid storage.
NCGC Assay Protocol Summary:
We dispensed 4 uL of cells at 1.25 x 10^6 cells/mL into LoBase Aurora COC 1,536-well plates (black walled, clear bottom) with a bottle-valve solenoid-based dispenser (Aurora) to obtain 5,000 cells/well. Triacsin C (Sigma-Aldrich T-4540), an inhibitor of long-chain fatty acyl CoA synthetase that blocks synthesis of triglycerides, was used as a positive control for lipid under-storage. A total of 23 nL of compound solution of different concentrations were transferred to the assay plates using a Kalypsys pin tool equipped with a 1,536-pin array containing 10-nL slotted pins (FP1S10, 0.457-mm diameter, 50.8 mm long; V&P Scientific). One microliter of oleic acid (400 uM) was added, and the plate was lidded with stainless steel rubber gasket lined lids containing pinholes. […] Fluorescence was detected by excitation of the fluorophores with a 488-nm laser on an Acumen Explorer (TTP Lab Tech). The total intensity in channel 1 (500-530 nm) reflected lipid droplet accumulation. […] The ratio of the total intensity in PMT channel 1 over total intensity of channel 3 was also calculated. Percent activity was computed relative to an internal control (100% inhibited lipid droplet deposition due to the presence of 20 uM Triacsin C), which was added to 32 wells/plate.
(In general: qHTS replaces the single test concentration by a dilution series.)

Where [1] appears, read: measured here: cell count channel max response.
[2] abbreviates: measured here: lipid channel max response.

On to `C[C@@H](C(=O)O)c1cccc(C(=O)c2ccccc2)c1`, for which the activity change, negative = inhibition (at 25.7 µM (top of the series)) is -0.218% (inactive). Also, the max response runs as follows: under setting [1], 11.1%; under setting [2], 10.1%.

On to `COc1ccc([C@H]2Sc3ccccc3N(CCN(C)C)C(=O)[C@H]2OC(C)=O)cc1`, for which the activity change, negative = inhibition (at 25.7 µM (top of the series)) was -1.07% (inactive). Further, the max response runs as follows: under setting [1], 7.03%; under setting [2], 9.95%.

With `CC(C)(S)[C@H](N)C(=O)O`, the activity change, negative = inhibition (at 57.5 µM (top of the series)) is 4.84% (inactive). The max response came to 10.4% under setting [1] and 19.3% under setting [2].

With `N#C/C(=C\c1ccc(O)c(O)c1)C(=O)NCCCCc1ccccc1`, the activity change, negative = inhibition (at 57.5 µM (top of the series)) is -2.23% (inactive). The max response is, setting by setting: under setting [1], 21.1%; under setting [2], 17.3%.

For `Cn1cc(C(F)(F)F)nc1-c1ccc(OC[C@@H](O)CNCCOc2ccc(O)c(C(N)=O)c2)cc1`, the activity change, negative = inhibition (at 57.5 µM (top of the series)) was 1.54% (inactive). Also, the max response runs as follows: under setting [1], -4.45%; under setting [2], -2.61%.

Regarding `CS(=O)(=O)Nc1cccc(-c2nc(NC3CC3)c3ccccc3n2)c1`, the activity change, negative = inhibition (at 57.5 µM (top of the series)) is 3.51% (inactive). Also, the max response turned out to be 19.9% under setting [1] and 22.8% under setting [2].

With `Cn1cccc1C(=O)N1CCC2(CCCN(c3ccncc3)C2)CC1`, the activity change, negative = inhibition (at 57.5 µM (top of the series)) was 5.74% (inactive). In addition, the max response was found to be 8.08% under setting [1] and 18.3% under setting [2].

Consider `Cn1cccc1C(=O)N1CCC2(CC1)CN(C(=O)Nc1cccc(C#N)c1)C2`, for which the activity change, negative = inhibition (at 57.5 µM (top of the series)) was 4.61% (inactive). The max response by setting is: under setting [1], 11.3%; under setting [2], 18.4%.

Consider `CS(=O)(=O)Nc1cccc(-c2nc(NCc3cccs3)c3ccccc3n2)c1`, for which the activity change, negative = inhibition (at 57.5 µM (top of the series)) is 6.98% (inactive). Moreover, the max response is -9.8% under setting [1] and -2.81% under setting [2].

Take `CC(C)CN1CC2(CCN(C(=O)c3csnn3)CC2)C1`: for the setting “at 57.5 µM (top of the series)”, the activity change, negative = inhibition is -0.802% (inactive). Also, the max response runs as follows: under setting [1], -2.36%; under setting [2], -0.0505%.

As to `O=c1[nH]cnc2c1ncn2C1OC(CO)C(O)C1O` (configuration not stated), for the setting “at 57.5 µM (top of the series)”, the activity change, negative = inhibition was 5.69% (inactive) and -3.39% (inactive) and 2.45% (inactive). The max response by setting is: under setting [1], 8.98% and -19.5% and -3.51%; under setting [2], 14% and -19.8% and 0.274%.

With `COC(=O)N1CCC[C@@]2(CCN(Cc3cc(C(F)(F)F)cc(C(F)(F)F)c3)C2)C1`, where the note is “at 57.5 µM (top of the series)”, the activity change, negative = inhibition was -1.37% (inactive). For the same molecule, the max response runs as follows: under setting [1], 12.3%; under setting [2], 14.8%.

Consider `O=C(c1ccncc1)N1CCC2(CC1)CN(c1ccccn1)C2`, for which the activity change, negative = inhibition (at 57.5 µM (top of the series)) was 3.6% (inactive). Moreover, the max response runs as follows: under setting [1], 0.68%; under setting [2], 6.79%.

Turning to `C=C1C2CC[C@@]3(C)C(c4ccoc4)OC(=O)C[C@@]13OC1CC(O)C(C)(C)C(CC(=O)OC)[C@@]12C` (some centres not stated), the activity change, negative = inhibition (at 57.5 µM (top of the series)) is -26.4% (inactive) and -20.4% (inactive). Also, the max response runs as follows: under setting [1], 9.22% and 0.891%; under setting [2], -12.6% and -14.6%.
